Test results taken from PubChem BioAssay (NCI).
The panel holds about 79,000 compounds, 15% with a hit somewhere; the sample as a whole holds those more often. The source made the active and inactive calls. No stated cut-off is given here; in the data, active means growth inhibition above about 70%; inactive means the rest.

Experiments:
[1] = NCI Yeast Anticancer Drug Screen. Data for the rad50 strain (AID 155);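 further: 0% = growth of vehicle-only cultures of the same strain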; conditions: S. cerevisiae rad50 strain growth inhibition, stronger effect = higher value
In short: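 DNA repair mutant yeast, compound exposure, growth read-out; inhibition is taken relative to vehicle.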

[2] = NCI Yeast Anticancer Drug Screen. Data for the mec2-1 strain (AID 157); conditions: S. cerevisiae mec2-1 strain, stronger effect = higher value
In short: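 Cells of the genetically defined mec2-1 yeast strain are incubated with test compound. Inhibition of growth is calculated against vehicle-treated controls.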

[3] = NCI Yeast Anticancer Drug Screen. Data for the sgs1 mgt1 strain (AID 161);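 further: 0% = growth of cultures given vehicle only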; conditions: S. cerevisiae sgs1 mgt1 strain, stronger effect = higher value
In short: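 Read-out: growth inhibition vs vehicle controls. Cells: mutant yeast strain deficient in DNA damage repair.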

[4] = NCI Yeast Anticancer Drug Screen. Data for the cln2 rad14 strain (AID 165);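 further: 0% = growth equal to vehicle treated cultures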; conditions: S. cerevisiae cln2 rad14 strain, stronger effect = higher value
In short: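 The screen exposed genetically defined yeast (cln2 rad14) to test compounds and scored growth inhibition relative to vehicle-treated controls.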

[5] = NCI Yeast Anticancer Drug Screen. Data for the bub3 strain (AID 167); conditions: S. cerevisiae bub3 mutant strain, stronger effect = higher value
In short: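 In this screen, a yeast mutant lacking normal mitotic checkpoint function is challenged with compound. Relative growth versus vehicle gives the inhibition value.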

[6] = NCI Yeast Anticancer Drug Screen. Data for the mlh1 rad18 strain (AID 175); conditions: S. cerevisiae mlh1 rad18 strain growth inhibition, stronger effect = higher value
In short: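 Compound-treated yeast growth, normalised to vehicle controls. Strain bears defined DNA repair mutations.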

[7] = at 5.0 µM (retest, dose inferred, filed as 0.5)
[8] = at 50.0 µM (retest, dose inferred, filed as 5.0)

Measured: growth inhibition

Cc1ccc2c(c1)sc(-c1ccc(N(C)C)cc1)[n+]2C
inactive: [1]; [7] 42% | [2]; [7] 45% | [3]; [7] 45% | [5]; [7] 67% | [6]; [7] 24%
active: [1]; [8] 92% | [1]; at 50.0 µM 90.7% | [2]; [8] 96% | [2]; at 50.0 µM 91.8% | [3]; [8] 98% | [3]; at 50.0 µM 91.8% | [4]; [7] 74% | [4]; [8] 98% | [4]; at 50.0 µM 89.1% | [5]; [8] 98% | [5]; at 50.0 µM 90.8% | [6]; [8] 86% | [6]; at 50.0 µM 90.5%

Cc1cc2nc(CC(=O)c3ccncc3)c(=O)[nH]c2cc1C
inactive: [1]; [7] -28% | [1]; [8] 9% | [1]; at 50.0 µM 6.65% | [2]; [7] 8% | [2]; [8] -11% | [2]; at 50.0 µM 11.7% | [3]; [7] 1% | [3]; [8] 17% | [3]; at 50.0 µM 21.6% | [4]; [7] -9% | [4]; [8] 33% | [4]; at 50.0 µM 30.1% | [5]; [7] -5% | [5]; [8] 24% | [5]; at 50.0 µM 7.45% | [6]; [7] -18% | [6]; [8] 21%
active: [6]; at 50.0 µM 73.1%

COc1cc(N(CCC#N)CCC#N)ccc1/C(N=Nc1ccc(C(=O)O)cc1)=N/NC(=O)c1cc(Br)ccc1O
active: [1]; at 50.0 µM 74.8%
inactive: [1]; [7] 9% | [1]; [8] 26% | [2]; [7] 12% | [2]; [8] 24% | [2]; at 50.0 µM 62.1% | [3]; [7] -13% | [3]; [8] 20% | [3]; at 50.0 µM 25.7% | [4]; [7] 6% | [4]; [8] 12% | [4]; at 50.0 µM 34% | [5]; [7] 14% | [5]; [8] 40% | [5]; at 50.0 µM 59.2% | [6]; [7] 8% | [6]; [8] 21% | [6]; at 50.0 µM 50.3%

Cn1c(-c2ccccc2)c(/C=C/C2=[N+](C)c3ccccc3C2(C)C)c2ccccc21
active: [1]; [7] 88% | [1]; [8] 99% | [1]; at 50.0 µM 99.6% | [2]; [7] 72% | [2]; [8] 99% | [2]; at 50.0 µM 99.6% | [3]; [7] 96% | [3]; at 50.0 µM 99.6% | [4]; [8] 98% | [4]; at 50.0 µM 99% | [5]; [7] 93% | [5]; [8] 100% | [5]; at 50.0 µM 99.5% | [6]; [7] 89% | [6]; [8] 99% | [6]; at 50.0 µM 99%
inactive: [3]; [8] 56% | [4]; [7] 59%

O=C(CCc1ccccc1)ON1C(=S)NC(c2ccccc2)(c2ccccc2)C1=S
active: [4]; at 50.0 µM 70.2% | [5]; at 50.0 µM 79.2% | [6]; at 50.0 µM 72.4%
inactive: [1]; [7] 14% | [1]; [8] 42% | [1]; at 50.0 µM 29.7% | [2]; [7] 0% | [2]; [8] 22% | [2]; at 50.0 µM 55.7% | [3]; [7] -11% | [3]; [8] 64% | [3]; at 50.0 µM 63.3% | [4]; [7] 16% | [4]; [8] 59% | [5]; [7] 0% | [5]; [8] 47% | [6]; [7] 13% | [6]; [8] 61%

O=[N+]([O-])c1ccc(C(Br)c2ccc([N+](=O)[O-])cc2)cc1
inactive: [1]; [7] 42% | [2]; [7] 29% | [3]; [7] 65% | [4]; [7] 22% | [5]; [7] 15% | [6]; [7] 54%
active: [1]; [8] 97% | [1]; at 50.0 µM 99.8% | [2]; [8] 100% | [2]; at 50.0 µM 99.8% | [3]; [8] 100% | [3]; at 50.0 µM 99.8% | [4]; [8] 99% | [4]; at 50.0 µM 99.7% | [5]; [8] 100% | [5]; at 50.0 µM 99.7% | [6]; [8] 99% | [6]; at 50.0 µM 99.7%

COC(=O)Nc1nc2ccc(C3(c4ccc(F)cc4)OCCO3)cc2[nH]1
inactive: [1]; [7] 25% | [1]; [8] 51% | [1]; at 50.0 µM -6.5% | [2]; [7] 9% | [2]; [8] 67% | [2]; at 50.0 µM 35% | [3]; [7] 20% | [3]; [8] 55% | [4]; [7] 11% | [4]; [8] 36% | [4]; at 50.0 µM 56.2% | [5]; [7] 22% | [6]; [7] 18%
active: [3]; at 50.0 µM 79% | [5]; [8] 72% | [5]; at 50.0 µM 84.1% | [6]; [8] 76% | [6]; at 50.0 µM 80%

O=C(c1ccccc1)C(O)C(Br)(CBr)c1ccccc1 (stereo not given)
inactive: [1]; [7] 19% | [2]; [7] 11% | [3]; [7] 4% | [4]; [7] 15% | [5]; [7] 2% | [6]; [7] 6%
active: [1]; [8] 97% | [1]; at 50.0 µM 90.7% | [2]; [8] 98% | [2]; at 50.0 µM 94.5% | [3]; [8] 98% | [3]; at 50.0 µM 97.3% | [4]; [8] 82% | [4]; at 50.0 µM 94.8% | [5]; [8] 98% | [5]; at 50.0 µM 96.8% | [6]; [8] 97% | [6]; at 50.0 µM 93.7%

CC(C)c1ccc(Nc2n[nH]c(=S)s2)cc1
inactive: [1]; [7] 39% | [2]; [7] 32% | [3]; [7] 35% | [3]; [8] 68% | [4]; [7] 22% | [5]; [7] 33% | [6]; [7] 41%
active: [1]; [8] 82% | [1]; at 50.0 µM 86.1% | [2]; [8] 79% | [2]; at 50.0 µM 83% | [3]; at 50.0 µM 87.8% | [4]; [8] 85% | [4]; at 50.0 µM 84.6% | [5]; [8] 94% | [5]; at 50.0 µM 87.5% | [6]; [8] 82% | [6]; at 50.0 µM 84.1%

O=S(=O)(O)c1cnccn1
active: [1]; at 50.0 µM 91.3% | [2]; at 50.0 µM 98.3% | [3]; at 50.0 µM 87.8% | [4]; at 50.0 µM 80.8% | [5]; at 50.0 µM 96.9% | [6]; at 50.0 µM 80.9%
inactive: [1]; [7] 0% | [1]; [8] -4% | [2]; [7] -2% | [2]; [8] -3% | [3]; [7] -4% | [3]; [8] -3% | [4]; [7] 0% | [4]; [8] 3% | [5]; [7] 2% | [5]; [8] 6% | [6]; [7] 1% | [6]; [8] -2%
